Data: PubChem BioAssay AID647 (Vanderbilt High Throughput Screening Facility, 2007)
Screen size: about 2,200 compounds; about 1,400 (64%) were called active. The set was probably picked from earlier hits. A selection follows. A number with no mark means an inactive call.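 The calls were made as follows: active = luminescence in either replicate above plate mean of wells with a partly effective reference agonist dose plus 3 SD; inactive = the rest.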

Test: effects on beta-adrenoceptor cAMP reporter signal – cell-based, secondary assay 2, luminescence, counter-screen for D1 allosteric modulator project, confirmation (AID 647);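 also: isoproterenol raises cAMP through native beta-adrenoceptor Gs so signal bypasses D1; raw luminescence counts from the Envision reader with one value per duplicate well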
Conditions: HEK293 D1 CRE-luciferase, isoproterenol EC30 counter-screen; at 10 µM; active compounds read high

SMILES	luminescence
CCOC(=O)c1c(NC(=O)CSc2nnc(Cc3csc(N)n3)n2C)sc(C)c1C	2440
O=c1cc(-c2ccccc2)nc(N2CCCCC2)[nH]1	3010
CCCc1nc(-c2ccccc2O)n(-c2ccccc2)n1	3160 (active)
CC(C)c1cc(C(=O)O)on1	2070
CCc1ccc2oc(=O)cc(CN3CCCCC3C)c2c1 (configuration not stated)	3040 (active)
COc1ncnc2sc3c(c12)CCCC3	2970
CC(C)C1C2=C(CC(C)(C)CC2=O)ON1c1ccccc1 (configuration not stated)	3320
CC1Oc2ccccc2N(Cc2cccnc2)C1=O (configuration not stated)	2840 (active)
CN(C)c1nc(N)nc(CSc2nnnn2-c2cccc3ccccc23)n1	3420 (active)
O=C(C1CCC1)N1CCc2cc(S(=O)(=O)NCc3cccnc3)ccc21	3060
CCSc1nc(C)nc2c1oc1ccccc12	3530 (active)
CCOC(=O)c1cc2n(c1C)-c1ccccc1C2=O	3830 (active)
CCCCSc1nc2c(c(=O)n1CC)SC(C)C2 (configuration not stated)	2820
COc1nc(NCc2ccc(Cl)cc2)nc(OC)n1	2930
CCCS(=O)(=O)N1CCC(C(=O)NCCc2ccc(OC)c(OC)c2)CC1	2720
COc1ccc(-c2nnco2)cc1OC	3030 (active)
CCSc1ncnc2c(C#N)c3n(c12)CCCCC3	6230 (active)
CCCN1Cc2cccc(C(=O)NCc3ccccc3)c2C1=O	3680 (active)
CN1CCN(CC(O)COCc2ccc3c(c2)OCO3)CC1 (configuration not stated)	5380
O=C(NCc1ccco1)c1cnn2c(C(F)(F)F)cc(-c3ccco3)nc12	3240
O=S(=O)(c1cccs1)N1CCc2ccccc2C1	3530 (active)
Cc1cc(C(F)(F)F)nn1-c1nc(-c2ccco2)cc(C(F)(F)F)n1	3340 (active)

SMILES	luminescence
COc1ccc(-c2n[nH]c(C)c2-c2ccc(OC)c(OC)c2)c(O)c1	3290 (active)
CC(=O)c1ccc(Oc2cc(C)nc(-n3nc(C)cc3C)n2)cc1	6880 (active)
CCOc1cc(C(=O)N2CCc3cc(OC)c(OC)cc3C2)ccc1OC(F)F	11500 (active)
COc1ccc(CCNC(=O)CCn2c(=O)oc3ccccc32)cc1OC	3400 (active)
O=C(CSc1nnc2scc(-c3ccc(F)cc3)n12)NCc1ccco1	2580
COc1ccc(CCNc2ncnc3nc[nH]c23)cc1OC	3430 (active)
CCOc1ccc(Nc2oc(Cc3ccccc3)nc2C#N)cc1	5850 (active)
Cn1c(=O)c2cn(-c3cccc4ccccc34)cc2n(C)c1=O	3300 (active)
CCNc1nc(NCC)nc(N(C)n2cnnc2)n1	3650 (active)
COc1ncnc2c1N=C1CC(C)(C)CC(N)=C1S2	2960
CC1CCN(c2nc3c(c(=O)[nH]c(=O)n3C)n2CCCc2ccccc2)CC1	5160 (active)
COc1ccc(S(=O)(=O)N(C)CC(=O)Nc2ccc3c(c2)OCCO3)cc1OC	3480 (active)
CCOc1ccc2[nH]c(=O)c(C(c3nnnn3CCOC)N3CCOCC3)cc2c1 (configuration not stated)	2250
COC(=O)c1ccccc1NC(=O)C1CCN(S(=O)(=O)c2cc(OC)ccc2OC)CC1	3570 (active)
O=C(NCc1ccccn1)c1ccc2nc(-c3ccco3)c(-c3ccco3)nc2c1	2550
c1ccc(COc2nsnc2N2CCOCC2)cc1	4500
CCOc1cccc(-n2nnnc2-c2ccc(OC)cc2)c1	4040 (active)
CC(C)n1c(C(O)c2ccccc2)nc2ccccc21 (configuration not stated)	2350
CCCn1c(=NC(C)=O)c(C(=O)OCC)cc2c(=O)n3ccccc3nc21	2650
CCc1cc(=O)oc2cc(OCC(=O)N3CCCc4ccccc43)ccc12	4550 (active)
N#CCSc1nc2ccccc2c(=O)n1-c1ccccc1	4560 (active)
COc1ccc(-c2cc(C(F)(F)F)nc(S(C)(=O)=O)n2)cc1OC	4780 (active)

SMILES	luminescence
Cc1nn(-c2ccccc2)c2c1C(=O)NC(=O)C(C)(C)C2	3700 (active)
COc1ccc(-c2nn3c(-c4ccccc4)nnc3s2)cc1OC	8440 (active)
COc1ccc(CCN(C)C(=O)C2CCCN(Cc3ccc(OC)c(OC)c3)C2)cc1OC (configuration not stated)	2610
COC(=O)[C@H](C(C)C)n1c(C)c(C(C)=O)c(C(C)=O)c1C	2600
Cn1c(/C(C#N)=C2/CCCCCN2)nc2ccccc21	3990 (active)
Nc1ccc(S(=O)(=O)NC(=O)c2ccccc2)cc1	2950
COc1ccc(Nc2cc(C)nc(-n3nc(C)cc3C)n2)cc1	3540 (active)
COc1ccc(Nc2oc(-c3ccccc3Cl)nc2C#N)cc1	3960 (active)
CCOC(=O)c1c(NC(=O)CSc2nnc(CN3CCOCC3)n2C)sc2c1CCCC2	2880
Cc1cc(C)c2c(n1)nn1c(-n3ccnc3)cc(C)nc21	3020 (active)
CCOc1ccc2c(c1)cc(CN(C(=O)CC)C1CCCCC1)c1nnnn12	3880 (active)
c1ccc(-c2nnc3n2NC(c2ccc4c(c2)OCO4)S3)cc1 (configuration not stated)	3680 (active)
CCCc1nc(N)nc2c1C(=O)CC(C)(C)C2	4320 (active)
C/C(Cl)=C\Cn1c(Nc2cccc(C)c2)nc2c1c(=O)n(C)c(=O)n2C	3460 (active)
N#Cc1nc(N)nc(N(c2ccccc2)c2ccccc2)n1	2880
CCOc1ccccc1C1CC(c2ccccc2)Nc2nc(N)nn21 (configuration not stated)	3190
COc1ccc(-c2nnc(SCC(=O)NC3CCCCC3)o2)cc1OC	3200 (active)
O/N=C(\c1ccc2c(c1)OCCO2)C1CCCCC1	2880 (active)
Cc1ccc(S(=O)(=O)c2c(N)n(C)c3nc4ccccc4nc23)cc1	3490 (active)
CCOc1ccc(-c2nnn(CC(=O)N3CCN(c4ccc(OC)cc4)CC3)n2)cc1OCC	3110 (active)
COc1ccc(NC(=O)C2CCCN(S(=O)(=O)c3cccc4cccnc34)C2)cc1OC (configuration not stated)	3940 (active)
CCOC(=O)c1cc(C)sc1NC(=O)C1CCC1	4600 (active)

SMILES	luminescence
CCCCNc1nc2ccccc2nc1NS(=O)(=O)c1cccs1	3780 (active)
Cc1ccc(C2CC(c3cccc(Br)c3)n3nc(N)nc3N2)cc1 (configuration not stated)	3660 (active)
CCn1nc(C(=O)OCC(=O)N2c3ccccc3CC2C)c2ccccc2c1=O (configuration not stated)	2840
CCn1ncc(C2=NOC(C(=O)Nc3ccccc3C(=O)OC)C2)c1C (configuration not stated)	5220 (active)
CCOc1cc(-c2noc(CCC(=O)N3CCOCC3)n2)ccc1OC	2630
C#CCNc1nc(C(C)C)nc2c1nnn2Cc1ccccc1F	3140 (active)
CCOC(=O)/C=c1\s/c(=C\c2ccccc2OC)c(=O)n1CC(=O)N1CCOCC1	3580 (active)
Cn1c(=O)c2[nH]c(NCC3CCCO3)nc2n(-c2ccccc2)c1=O (configuration not stated)	2780
c1coc(-c2nc3nc4ccccc4n3nc2-c2ccco2)c1	4380 (active)
C=CCSc1nc2c(c(=O)[nH]1)C(C(C)C)C(C#N)=C(N)O2 (configuration not stated)	5180 (active)
Cc1ccc(-c2nn(-c3ccccc3)cc2CN(Cc2ccccc2)C(=O)CCC(=O)O)o1	4080 (active)
N#Cc1c(N)sc2c1CCN(C(=O)OCc1ccccc1)C2	5320 (active)
Cc1ccc(C2CC(c3cccc(C)c3)n3nc(N)nc3N2)cc1 (configuration not stated)	2800
CCCSc1nc2c(c(=O)[nH]c(=O)n2C)n1CCc1ccccc1	6090 (active)
CCC(=O)NC(=Nc1nc2ccccc2s1)NC(=O)CC	3180
CC(=O)Nc1cccc(Oc2cc(C#N)c(C#N)cc2N2CCOCC2)c1	4140 (active)
COc1cc(-c2nn3c(-c4cccc(C)c4)nnc3s2)cc(OC)c1OC	4430 (active)
C=CCn1cnc2scc(-c3ccccc3)c2c1=O	3500 (active)
CC1CCN(c2oc(-c3ccccc3F)nc2C#N)CC1	3380 (active)
COC(=O)C(C)C1Sc2ccccc2NC1=O (configuration not stated)	3160
N#Cc1nc(Cc2ccccc2)oc1NCCc1ccccc1	4280 (active)
COC(=O)Nc1ncc(CN2C(=O)c3ccccc3C2=O)s1	2570

SMILES	luminescence
CC1(C)Cc2ccccc2-c2nc(CN3CCOCC3)[nH]c(=O)c21	3540 (active)
COc1ccc(S(=O)(=O)Nc2ccc(S(=O)(=O)N3CCCCC3)cc2)cc1OC	3220 (active)
c1ccc2c(NCC3CCCO3)nc(-c3ccncc3)nc2c1 (configuration not stated)	3220 (active)
COc1ccc(-n2c(Cc3cccn3C)nnc2SCC(=O)Nc2cc(C)cc(C)c2)cc1	2370
CC(=O)OC(C)C[N+](C)(C)C (configuration not stated)	2500
C/C(=C\C(=O)c1ccccc1)Nc1cccc(O)c1	2540
COc1ccc(-c2nnn(Cc3nc(N)nc(N4CCCCC4)n3)n2)cc1	3650 (active)
COc1ccc(CCNC(=O)c2cc3sccc3n2C)cc1OC	3110
CCOc1ccc(Cn2c(SCCCCC#N)nc3c2c(=O)n(C)c(=O)n3C)cc1OCC	5750 (active)
O=C(c1ccco1)N1CCN=C1SCc1cccc(Cl)c1	3200 (active)
COc1cc(NC(=O)N2CCOCC2)cc(OC)c1	2540
Oc1ccc(-c2csc(Nc3cccnc3)n2)cc1	3250 (active)
CCn1cc(C(=O)NCC2COc3ccccc3O2)c2cc(OC)c(OC)cc2c1=O (configuration not stated)	2910
CCn1c(=N)c(S(=O)(=O)c2ccc(F)cc2)cc2c(=O)n3ccccc3nc21	5680 (active)
CCCCc1c(O)nc2n(c1=O)CCS2	2460
N#CCCN1CCN(S(=O)(=O)c2ccc(S(=O)(=O)NC3CCCCC3)cc2)CC1	2440
CCCn1c(=O)c2[nH]c(C3CCCC3)nc2n(CCC)c1=O	3630 (active)
COC(=O)C1=C(C)NC2=C(C(=O)c3ccccc32)C1c1ccc(-c2ccc(C(=O)O)cc2)o1 (configuration not stated)	2560
FC(F)(F)c1cc(-c2ccco2)nc(N2CCOCC2)n1	4220 (active)
